Compound activity from PubChem BioAssay.
FBA Mtb inh: Mtb FBA enzyme inhibitors, primary screen, biochemical, fluorescence, strain H37Rv; 2.3% of 360,000 active; purified M. tuberculosis FBA, fluorescence read-out; inhibition, % at 1 µM; AID 588726, 2011; in the data active = inhibition above about 27%;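 also: 0% = vehicle and 100% = reference inhibitor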
Y pestis TopoI: Yersinia pestis topoisomerase I inhibitors, primary screen, biochemical, cleavage product accumulation, plate reader, single point | DNA topoisomerase I (Yersinia pestis CO92) | Y. pestis Topo-I cleavage product accumulation | activity, % at 10 µM | 0.064% of 360,000 active | AID 504884, 2011; in the data active = activity above about 50%, passing the limit was not always enough
GDH-TPI inh: GDH-TPI coupling enzyme inhibitors, primary screen, artefact control for M. tuberculosis FBA inhibitor project, biochemical, absorbance, full deck. 1.2% of 360,000 active. AID 588335, 2011. GDH-TPI coupled enzyme counterscreen, NADH absorbance. inhibition, % at 4.8 µM; in the data active = inhibition above about 30%;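 also: 0% = DMSO wells and 100% = wells lacking the enzyme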
PrPC TRFRET: inhibitors of human cell surface prion protein PrPC, primary screen, cell-based, TR-FRET. TR-FRET read-out. 0.43% of 370,000 active. inhibition, % at 13.8 µM; in the data active = inhibition above about 24%; also: 0% = median of the test wells and 100% = reference compound wells
TcdB GH inh: TcdB glycohydrolase inhibitors, primary screen, biochemical, single point, plate reader; Toxin B (Clostridioides difficile), P18177; TcdB glycohydrolase enzymatic assay; inhibition, % at 9.99 µM; 0.24% of 350,000 active; AID 652162, 2013; in the data active = inhibition above about 10%
PrPC confirm: confirmation of inhibitors of cell surface human prion protein, confirmation, cell-based, TR-FRET; shares compounds with PrPC TRFRET; cell surface PrPC level; inhibition, % at 13.8 µM; 65% of 1,500 active; in the data active = inhibition above about 25%
LD9 tox: cytotoxicity in LD9 cells, cytotoxicity control for cell surface PrPc inhibitor project, cell-based, luminescence, high throughput. shares compounds with PrPC TRFRET. luminescence viability. inhibition, % at 13.8 µM. 29% of 1,500 active; in the data active = inhibition above about 9.5%
The depositor's hits bear a star. Compounds with a hit are over-represented: about 3.2% of the library has one in this group of screens.

How did C/C=C/c1ccc([C@H]2[C@H](CO)N3C(=O)CN(C(=O)Nc4ccc(F)cc4)C[C@@H]23)cc1 do in these assays?
TcdB GH inh: -1

How did c1ccc(-c2c(-c3ccccc3)n(Cc3ccco3)c3ncnc(NCCCn4ccnc4)c23)cc1 do in these assays?
FBA Mtb inh: 9; Y pestis TopoI: 26; GDH-TPI inh: 2; PrPC TRFRET: -10

Results for Cc1[nH]n(-c2ccc([N+](=O)[O-])cc2)c(=O)c1C=NCCc1ccc(S(N)(=O)=O)cc1 ?
FBA Mtb inh: -2; Y pestis TopoI: 3; GDH-TPI inh: 23; PrPC TRFRET: -2; TcdB GH inh: -1

Results for C[C@H](NC(=O)[C@H]1[C@H](CO)[C@H]2Cn3c(cccc3=O)[C@@H]1N2C(=O)C1CC1)c1ccccc1 ?
TcdB GH inh: 0

How did O=C1OCCC1Sc1ncnc2sc3c(c12)CCC3 (configuration not stated) do in these assays?
FBA Mtb inh: 0; Y pestis TopoI: 5; GDH-TPI inh: 2; PrPC TRFRET: 56*; PrPC confirm: 64*; LD9 tox: -6

What do the screens show for `CCCCC(=O)N(C)c1c(CC)nc2c(OCC3CCCCC3)cccn12`?
FBA Mtb inh: 1; Y pestis TopoI: 17; GDH-TPI inh: 8; PrPC TRFRET: 31*; TcdB GH inh: -11; PrPC confirm: 18; LD9 tox: -9

What do the screens show for `O=[N+]([O-])c1ccc(C=NNC(=S)Nc2ccc(F)cc2)cc1`?
FBA Mtb inh: 0; Y pestis TopoI: -13; GDH-TPI inh: 28; PrPC TRFRET: -2; TcdB GH inh: -3

How did COc1cc(C=NO)nc(-c2ccccn2)c1 do in these assays?
FBA Mtb inh: 1; Y pestis TopoI: 3; GDH-TPI inh: 3; PrPC TRFRET: 37*; TcdB GH inh: -82; PrPC confirm: 33*; LD9 tox: 22*

What do the screens show for `Cc1ccc(S(=O)(=O)c2ncccc2[N+](=O)[O-])cc1`?
FBA Mtb inh: 1; Y pestis TopoI: 7; GDH-TPI inh: 5; PrPC TRFRET: 71*; TcdB GH inh: 0; PrPC confirm: 55*; LD9 tox: 98*

How did CSCC(=O)NC1CCCc2c1cnn2-c1cc(F)cc(F)c1 (configuration not stated) do in these assays?
FBA Mtb inh: 1; Y pestis TopoI: 2; GDH-TPI inh: 1; PrPC TRFRET: 2; TcdB GH inh: -5

How did COc1cccc(NC(=O)C[C@@H]2CC[C@H]3[C@H](COc4ccc(NC(=O)C5CCC5)cc4C(=O)N3C)O2)c1 do in these assays?
TcdB GH inh: 0

How did CCN(CC)S(=O)(=O)c1ccc(N2CCOCC2)c(NS(=O)(=O)c2cc(C(C)(C)C)ccc2C)c1 do in these assays?
FBA Mtb inh: -2; Y pestis TopoI: -7; GDH-TPI inh: 1; PrPC TRFRET: 25*; TcdB GH inh: 1; PrPC confirm: 10; LD9 tox: 0

How did NC(=O)C1=C[C@@H](c2coc3ccccc3c2=O)C[C@@H](OCc2ccc(CO)cc2)O1 do in these assays?
FBA Mtb inh: 0; Y pestis TopoI: 2; GDH-TPI inh: -3; PrPC TRFRET: 40*; TcdB GH inh: 0; PrPC confirm: 31*; LD9 tox: 1

What do the screens show for `Cc1sc2ncnc(SCC(=O)Nc3cccc(S(N)(=O)=O)c3)c2c1C`?
FBA Mtb inh: 0; Y pestis TopoI: 16; GDH-TPI inh: 0; PrPC TRFRET: 28*; TcdB GH inh: 0; PrPC confirm: 44*; LD9 tox: -8

What do the screens show for `CCOc1ccc(OCCCC(=O)N(C)CC(=O)Nc2ccccc2Br)cc1`?
FBA Mtb inh: -2; Y pestis TopoI: 15; GDH-TPI inh: -1; PrPC TRFRET: 2; TcdB GH inh: 0

What do the screens show for `N#CCC(=O)Nc1ccccc1C(=O)O`?
FBA Mtb inh: 2; Y pestis TopoI: 2; GDH-TPI inh: 6; PrPC TRFRET: -4

How did CNC[C@H]1OCCCC[C@@H](C)Oc2ccc(NC(=O)Nc3ccc(C(F)(F)F)cc3)cc2C(=O)N([C@@H](C)CO)C[C@H]1C do in these assays?
TcdB GH inh: 1

Results for CN1C(=O)c2cc(NC(=O)c3ccccc3Cl)ccc2OC[C@@H]2O[C@H](CC(=O)NCC(F)(F)F)CC[C@H]21 ?
TcdB GH inh: -10

What do the screens show for `O=C(NNC(=O)c1cc2cc3ccccc3nc2s1)c1cccc(Cl)c1`?
FBA Mtb inh: 3; Y pestis TopoI: -3; GDH-TPI inh: 9; PrPC TRFRET: -1

How did O=C(CSc1nc(Cc2ccccc2)nc2ccccc12)Nc1ccc2c(c1)OCCO2 do in these assays?
FBA Mtb inh: -1; Y pestis TopoI: 7; GDH-TPI inh: 3; PrPC TRFRET: 31*; TcdB GH inh: 1; PrPC confirm: 71*; LD9 tox: -9

What do the screens show for `Cc1ccc(S(=O)(=O)Nc2ccccc2N(C)S(=O)(=O)c2ccc(C)cc2)cc1`?
FBA Mtb inh: -6; Y pestis TopoI: 24; GDH-TPI inh: 0; PrPC TRFRET: 26*; TcdB GH inh: 1; PrPC confirm: 18; LD9 tox: 9.7*

What do the screens show for `CC[C@]12c3[nH]c4cc(-c5ccco5)ccc4c3CCN1C(=O)[C@@H](CC(=O)NCc1ccc(OC)c(OC)c1)C[C@@H]2C(=O)N1CCN(C(=O)c2ccco2)CC1`?
FBA Mtb inh: 14; Y pestis TopoI: 17; GDH-TPI inh: 22; PrPC TRFRET: -5; TcdB GH inh: 1

How did Cc1cccc(NC(=O)CSc2nc(C3CC3)nc3ccccc23)c1 do in these assays?
FBA Mtb inh: -1; Y pestis TopoI: 0; GDH-TPI inh: -1; PrPC TRFRET: 30*; TcdB GH inh: 0; PrPC confirm: 28*; LD9 tox: -6

What do the screens show for `Cc1ccccc1-c1n[nH]c(=S)o1`?
FBA Mtb inh: 8; Y pestis TopoI: -6; GDH-TPI inh: 7; PrPC TRFRET: 63*; PrPC confirm: 72*; LD9 tox: -3

Results for CC(C)CC#Cc1cnc2c(c1)C(=O)N([C@H](C)CO)C[C@H](C)[C@@H](CN(C)C(=O)c1ccccc1)O2 ?
TcdB GH inh: 1

What do the screens show for `COc1ccc2nc(NC(=O)c3cccs3)sc2c1`?
FBA Mtb inh: 1; Y pestis TopoI: -1; GDH-TPI inh: 16; PrPC TRFRET: 27*; TcdB GH inh: 1; PrPC confirm: 15; LD9 tox: 4
